Assay results taken from ChEMBL document CHEMBL5308504, “Tm Shift (DSF) assay results for EUbOPEN Chemogenomics Library” (2023).

Biological target: Bromodomain-containing protein 4 (Homo sapiens) (UniProt O60885)
Settings: Compound concentration 20.0 uM, Protein concentration 2.0 uM, Result type QC Liability

Structure (SMILES) | ΔTm [°C]
CN[C@@H]1CC[C@@H](c2ccc(Cl)c(Cl)c2)c2ccccc21 | -1.03
COc1ccc(S(=O)(=O)N2CCOCC2)cc1Nc1ccc2c(n1)N(C1CCOCC1)[C@H](C)C(=O)N2C | 5.07
CN1CCC(F)(Cn2cnc(-c3ccc(F)cn3)c2-c2ccnc3[nH]ccc23)CC1 | -2.6
Cn1nccc1-c1ccc(Sc2cccc(C3(C(N)=O)CCOCC3)c2)cc1 | -0.19
Cn1cc(Nc2nccc(N3CC4CCC(C3)N4C(=O)[C@@H]3CC3(F)F)n2)cn1 | -1.13
COc1cc(N(C)c2ccnc3ccc(C(F)(F)F)cc23)cc(OC)c1OC | -0.67
CN1CCN(c2ccnc(NCCc3ccccc3)n2)CC1 | -0.31
Cn1cc(-c2ccc(N(C(=O)NCc3ccccc3)[C@H]3CC[C@H](Nc4ccc(C#N)cn4)CC3)cc2)ccc1=O | -0.82
CC(=O)Nc1nc(CN2CCC[C@H](Cc3cc(C)nc(C)c3)C2)cs1 | 0.35
CS(=O)(=O)NC(=O)CCC/C=C\C[C@H]1C(=O)C[C@@H](O)[C@@H]1/C=C/[C@@H](O)COc1ccccc1 | -2
C/C(=C\C(=O)Nc1ccccc1C(=O)O)c1ccc2ccccc2c1 | -0.82
COc1nc2ccc([C@@](O)(c3ccccc3)C3CCN(C(C)=O)CC3)cc2c(Cl)c1Cc1ccc(-n2cccn2)cc1 | -3.41
CCc1nc(C2CCC2)n2nc(-c3ccccc3)[nH]c(=O)c12 | 0.07
CC[C@H](NC(=O)[C@H](C)NC)C(=O)N1C[C@@H](O)C[C@H]1Cc1c(-c2[nH]c3cc(F)ccc3c2C[C@@H]2C[C@H](O)CN2C(=O)[C@H](CC)NC(=O)[C@H](C)NC)[nH]c2cc(F)ccc12 | -3.47
COc1ccc(-c2c(-c3ccccc3)oc3ncnc(O[C@H](C)CCCCC(=O)O)c23)cc1 | -0.98
O=C1CCCN1CCNc1nc(Nc2ccc(Cl)c(Cl)c2)ncc1C(F)(F)F | -2.43
O=C(O)CCCN1CCC[C@H]1COc1ccc(Oc2ccc(Cl)cc2)cc1 | -2.86
CC(=O)N1CCC(c2ccc(C(=O)NC(=N)N)cc2C(F)(F)F)CC1 | -0.62
CNC(=O)COc1cc2cc(Nc3nc(N4C[C@H](C)C[C@H](C)C4)ncc3Cl)ccc2n(C)c1=O | -0.33
COc1c(-c2cn(C3CCC(=O)NC3=O)nn2)csc1C(=O)N1CCCC1 (stereo not given) | -0.9
CCN(CC)C(=O)C1CN2CCc3cc(OC)c(OC)cc3C2CC1OC(C)=O (stereo not given) | -0.18
C[C@@H](Oc1cc(-n2cnc3ccc(OC4CCN(C)CC4)cc32)sc1C(N)=O)c1ccccc1Cl | -2.01
Cc1cc2nc(N3CCC(C(=O)NC4CCCC4)CC3)n(C(C)C)c2cc1C | -0.57
O=C(O)c1cc2cc(Cc3cccnc3)ccc2o1 | -1.5
Clc1cccc(Nc2nccc(NCCCN3CCOCC3)n2)c1 | -3.15
CC(C)(O)[C@H]1CC[C@H](Nc2ccc3ncc(-c4cccc(C(F)(F)F)c4)n3n2)CC1 | -0.97

Biological target: T1, Transcription intermediary factor 1-alpha (Homo sapiens) (UniProt O15164)
T1 sequence (whole entry): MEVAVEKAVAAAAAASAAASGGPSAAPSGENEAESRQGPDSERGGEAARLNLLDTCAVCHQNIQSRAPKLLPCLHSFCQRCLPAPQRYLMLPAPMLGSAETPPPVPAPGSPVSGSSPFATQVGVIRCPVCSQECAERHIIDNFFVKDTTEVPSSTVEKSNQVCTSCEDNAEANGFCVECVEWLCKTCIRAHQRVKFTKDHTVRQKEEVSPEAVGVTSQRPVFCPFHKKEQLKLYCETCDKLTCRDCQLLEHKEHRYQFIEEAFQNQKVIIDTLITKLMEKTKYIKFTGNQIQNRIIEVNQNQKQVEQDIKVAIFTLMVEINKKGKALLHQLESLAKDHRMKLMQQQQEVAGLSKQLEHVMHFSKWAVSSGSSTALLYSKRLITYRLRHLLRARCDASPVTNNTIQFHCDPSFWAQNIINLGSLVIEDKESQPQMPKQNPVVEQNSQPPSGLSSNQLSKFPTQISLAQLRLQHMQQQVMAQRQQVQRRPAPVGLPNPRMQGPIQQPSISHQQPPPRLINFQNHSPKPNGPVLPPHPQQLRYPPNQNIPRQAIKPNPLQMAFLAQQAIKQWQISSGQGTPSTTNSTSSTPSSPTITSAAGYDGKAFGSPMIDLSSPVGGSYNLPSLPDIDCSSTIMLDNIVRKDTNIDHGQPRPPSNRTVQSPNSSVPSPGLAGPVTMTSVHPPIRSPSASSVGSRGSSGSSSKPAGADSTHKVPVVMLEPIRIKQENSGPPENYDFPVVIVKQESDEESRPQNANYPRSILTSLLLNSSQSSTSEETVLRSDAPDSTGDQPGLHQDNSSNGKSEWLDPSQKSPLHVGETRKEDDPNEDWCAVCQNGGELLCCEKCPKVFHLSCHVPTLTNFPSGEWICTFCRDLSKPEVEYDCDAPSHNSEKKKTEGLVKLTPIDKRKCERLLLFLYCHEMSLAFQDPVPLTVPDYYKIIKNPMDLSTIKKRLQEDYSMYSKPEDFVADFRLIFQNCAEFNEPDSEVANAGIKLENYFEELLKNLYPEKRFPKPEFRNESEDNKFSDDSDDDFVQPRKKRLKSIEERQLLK
Settings: Compound concentration 20.0 uM, Protein concentration 2.0 uM, Result type QC Liability

Structure (SMILES) | ΔTm [°C]
CC(=O)Oc1ccc2c(c1)[C@@]1(C)CCC[C@](C)(C(=O)OC(=O)[C@@]3(C)CCC[C@]4(C)c5cc(OC(C)=O)ccc5CC[C@@H]34)[C@@H]1CC2 | -3.04
Cn1cc(NC(=O)c2ccc3nc4n(c3c2)CCCNC4=O)nc1C(=O)NC1CCCC1 | -2.92
CN(C)C(=O)Cn1cc(-c2ccc(-c3cncc4ccccc34)cc2)cn1 | 0.13
CC(C)(c1ccc(OCc2cccc(COc3ccc(C(=N)N)cc3)c2)cc1)c1ccc(O[C@@H]2O[C@H](C(=O)O)[C@@H](O)[C@H](O)[C@H]2O)cc1 | -5.37
CC#CC(=O)N1CCN(c2nc(-c3ccc(Oc4ccccc4)cc3)c(C(N)=O)s2)CC1 | -3.1
Cc1cccc(-c2nn3c(c2-c2ccnc4ccc(C(N)=O)cc24)CCC3)n1 | -2.8
COc1cc(-c2cc([C@H](O)C3CC3)n3ncnc(N)c23)ccc1CO | 0.24
CCO[C@@H](Cc1ccc(OCCc2ccc(OS(C)(=O)=O)cc2)cc1)C(=O)O | -3.53
COc1cc2ncnc(Nc3ccc4c(cnn4Cc4ccccc4)c3)c2cc1OC | -2.15
Cc1nccc(COC(=O)N2C[C@@H]3[C@@H](CNC(=O)c4ccc5[nH]nnc5c4)[C@@H]3C2)n1 | 0.34
N=C(N)NCCC[C@H](NC(=O)CC1(CC(=O)N2CCN(C(c3ccccc3)c3ccccc3)CC2)CCCC1)C(=O)NCc1ccccc1 | -1.18
COc1cc2ncnc(N[C@H](C)c3ccccc3)c2cc1OC1CCN(S(C)(=O)=O)CC1 | -1.88
CC(=O)Nc1cccc(-n2c(=O)n(C3CC3)c(=O)c3c(Nc4ccc(I)cc4F)n(C)c(=O)c(C)c32)c1 | -2.86
CN[C@@H]1CC[C@@H](c2ccc(Cl)c(Cl)c2)c2ccccc21 | -3.59
COc1ccc(S(=O)(=O)N2CCOCC2)cc1Nc1ccc2c(n1)N(C1CCOCC1)[C@H](C)C(=O)N2C | -1.05
CN1CCC(F)(Cn2cnc(-c3ccc(F)cn3)c2-c2ccnc3[nH]ccc23)CC1 | -2.99
Cn1nccc1-c1ccc(Sc2cccc(C3(C(N)=O)CCOCC3)c2)cc1 | 0.56
Cn1cc(Nc2nccc(N3CC4CCC(C3)N4C(=O)[C@@H]3CC3(F)F)n2)cn1 | -1.71
COc1cc(N(C)c2ccnc3ccc(C(F)(F)F)cc23)cc(OC)c1OC | -4.07
CN1CCN(c2ccnc(NCCc3ccccc3)n2)CC1 | -0.99

Structure (SMILES) | ΔTm [°C]
Cn1cc(-c2ccc(N(C(=O)NCc3ccccc3)[C@H]3CC[C@H](Nc4ccc(C#N)cn4)CC3)cc2)ccc1=O | -1.6
CC(=O)Nc1nc(CN2CCC[C@H](Cc3cc(C)nc(C)c3)C2)cs1 | -1.42
CS(=O)(=O)NC(=O)CCC/C=C\C[C@H]1C(=O)C[C@@H](O)[C@@H]1/C=C/[C@@H](O)COc1ccccc1 | -0.45
C/C(=C\C(=O)Nc1ccccc1C(=O)O)c1ccc2ccccc2c1 | 0.61
COc1nc2ccc([C@@](O)(c3ccccc3)C3CCN(C(C)=O)CC3)cc2c(Cl)c1Cc1ccc(-n2cccn2)cc1 | -0.87
CCc1nc(C2CCC2)n2nc(-c3ccccc3)[nH]c(=O)c12 | 0.37
CC[C@H](NC(=O)[C@H](C)NC)C(=O)N1C[C@@H](O)C[C@H]1Cc1c(-c2[nH]c3cc(F)ccc3c2C[C@@H]2C[C@H](O)CN2C(=O)[C@H](CC)NC(=O)[C@H](C)NC)[nH]c2cc(F)ccc12 | -3.97
COc1ccc(-c2c(-c3ccccc3)oc3ncnc(O[C@H](C)CCCCC(=O)O)c23)cc1 | -1.53
O=C1CCCN1CCNc1nc(Nc2ccc(Cl)c(Cl)c2)ncc1C(F)(F)F | -1.81
O=C(O)CCCN1CCC[C@H]1COc1ccc(Oc2ccc(Cl)cc2)cc1 | -0.92
CC(=O)N1CCC(c2ccc(C(=O)NC(=N)N)cc2C(F)(F)F)CC1 | 0.53
CNC(=O)COc1cc2cc(Nc3nc(N4C[C@H](C)C[C@H](C)C4)ncc3Cl)ccc2n(C)c1=O | 0.23
COc1c(-c2cn(C3CCC(=O)NC3=O)nn2)csc1C(=O)N1CCCC1 (stereo not given) | -2.25
CCN(CC)C(=O)C1CN2CCc3cc(OC)c(OC)cc3C2CC1OC(C)=O (stereo not given) | 0.29
C[C@@H](Oc1cc(-n2cnc3ccc(OC4CCN(C)CC4)cc32)sc1C(N)=O)c1ccccc1Cl | -2.55
Cc1cc2nc(N3CCC(C(=O)NC4CCCC4)CC3)n(C(C)C)c2cc1C | -0.87
O=C(O)c1cc2cc(Cc3cccnc3)ccc2o1 | -0.74
Clc1cccc(Nc2nccc(NCCCN3CCOCC3)n2)c1 | -3.59
CC(C)(O)[C@H]1CC[C@H](Nc2ccc3ncc(-c4cccc(C(F)(F)F)c4)n3n2)CC1 | -1.82
